Measurements from PubChem BioAssay AID1159580 (chemical genetic matrix, 2015).
Where “and” joins values, the source holds several entries; their conditions need not be identical. Equal entries are not always repeated. The campaign covered roughly 5,500 compounds. About 2,000 (36%) were called active. Another 18% or so got no clear call; they are omitted. Rule as the data show it: active = normalized growth mostly below about 0.91 (no sharp cut-off); inconclusive = no clear call, values can overlap the other calls; inactive = mostly above about 0.92. The list shows a part of the results.

Assay: chemical genetic growth profiling, strain panel (AID 1159580);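 also: tested at 20 µM; growth read once vehicle control cultures reached saturation at 30 °C; 1 = growth at the plate median or of vehicle wells; lower values mean less growth of the strain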
Conditions: S. cerevisiae deletion strains, growth OD

Measured: normalized growth

NCCc1ccc(O)c(O)c1
inactive: locus YAL013W, strain DEP1, stronger effect = lower value 1 and 0.968 | locus YAL021C, strain ccr4, stronger effect = lower value 1.01 | locus YAL026C, strain drs2, stronger effect = lower value 1 | locus YAL030W, strain snc1, stronger effect = lower value 1.01 | locus YAL040C, strain CLN3, stronger effect = lower value 0.983 | locus YBL061C, strain skt5, stronger effect = lower value 0.998 | locus YBR009C, strain hhf1, stronger effect = lower value 0.978 | locus YBR021W, strain FUR4, stronger effect = lower value 0.999 | locus YBR023C, strain chs3, stronger effect = lower value 1 | locus YBR171W, strain sec66, stronger effect = lower value 0.997 | locus YBR229C, strain ROT2, stronger effect = lower value 1 | locus YBR231C, strain swc5, stronger effect = lower value 0.997 | locus YBR279W, strain paf1, stronger effect = lower value 1 | locus YCL011C, strain gbp2, stronger effect = lower value 0.981 | locus YCL016C, strain dcc1, stronger effect = lower value 0.991 | locus YCL029C, strain bik1, stronger effect = lower value 0.965 | locus YCL061C, strain MRC1 (second series), stronger effect = lower value 0.997 | locus YCL061C, strain MRC1, stronger effect = lower value 0.987 | locus YCL069W, strain vba3, stronger effect = lower value 0.981 | locus YCR088W, strain abp1, stronger effect = lower value 0.995 | locus YDL005C, strain med2, stronger effect = lower value 1 | locus YDL035C, strain GPR1, stronger effect = lower value 1.01 | locus YDL040C, strain nat1, stronger effect = lower value 1.01 | locus YDL074C, strain BRE1, stronger effect = lower value 0.978 | locus YDL101C, strain DUN1, stronger effect = lower value 0.988 | locus YDL134C, strain PPH21, stronger effect = lower value 1.04 | locus YDL185W, strain tfp1, stronger effect = lower value 0.979 | locus YDL192W, strain arf1, stronger effect = lower value 0.995 | locus YDR001C, strain nth1, stronger effect = lower value 1 | locus YDR069C, strain doa4, stronger effect = lower value 0.999 | locus YDR101C, strain arx1, stronger effect = lower value 1.01 | locus YDR137W, strain rgp1, stronger effect = lower value 1.03 | locus YDR150W, strain NUM1, stronger effect = lower value 0.992 | locus YDR159W, strain sac3, stronger effect = lower value 1.03 | locus YDR162C, strain NBP2, stronger effect = lower value 1 | locus YDR195W, strain ref2 1.01 | locus YDR297W, strain sur2, stronger effect = lower value 1 | locus YDR318W, strain mcm21, stronger effect = lower value 0.988 | locus YDR334W, strain swr1, stronger effect = lower value 0.996 | locus YDR335W, strain msn5, stronger effect = lower value 1.01 | locus YDR363W, strain ESC2, stronger effect = lower value 0.998 | locus YDR388W, stronger effect = lower value 1 | locus YDR392W, strain spt3, stronger effect = lower value 0.993 | locus YDR502C, strain sam2, stronger effect = lower value 0.998 | locus YEL003W, strain gim4, stronger effect = lower value 0.977 | locus YEL037C, strain rad23, stronger effect = lower value 1 | locus YEL061C, strain CIN8 (second series), stronger effect = lower value 1.02 | locus YEL061C, strain CIN8, stronger effect = lower value 0.997 | locus YER002W, strain NOP16, stronger effect = lower value 1.01 | locus YER015W, strain faa2, stronger effect = lower value 1.02 | locus YER016W, strain bim1, stronger effect = lower value 1 | locus YER110C, stronger effect = lower value 0.984 | locus YER111C, strain swi4, stronger effect = lower value 0.993 | locus YER155C, strain BEM2 (second series), stronger effect = lower value 1 | locus YER155C, strain BEM2, stronger effect = lower value 1 | locus YER167W, strain BCK2, stronger effect = lower value 0.995 | locus YFR010W, strain ubp6, stronger effect = lower value 0.984 | locus YGL078C, strain dbp3, stronger effect = lower value 1 | locus YGL086W, strain mad1, stronger effect = lower value 0.998 | locus YGL167C, strain pmr1, stronger effect = lower value 1.02 | locus YGL173C, strain kem1, stronger effect = lower value 0.98 | locus YGL227W, strain vid30, stronger effect = lower value 1 | locus YGL240W, strain doc1, stronger effect = lower value 1.01 | locus YGL248W, strain PDE1, stronger effect = lower value 0.961 | locus YGL253W, strain hxk2, stronger effect = lower value 0.989 | locus YGR135W, strain pre9, stronger effect = lower value 0.95 | locus YGR229C, strain SMI1, stronger effect = lower value 1.02 | locus YGR252W, strain gcn5, stronger effect = lower value 1.01 | locus YHR013C, strain ard1, stronger effect = lower value 0.993 | locus YHR027C, strain rpn1, stronger effect = lower value 1 | locus YHR030C, strain SLT2, stronger effect = lower value 1 and 1.04 and 1.03 | locus YHR079C, strain IRE1 (second series), stronger effect = lower value 0.994 | locus YHR079C, strain IRE1, stronger effect = lower value 1.03 and 1.04 | locus YHR094C, strain hxt1, stronger effect = lower value 0.996 | locus YHR129C, strain ARP1, stronger effect = lower value 1.01 | locus YHR142W, strain chs7, stronger effect = lower value 1 | locus YHR200W, strain rpn10, stronger effect = lower value 0.994 | locus YIL066C, strain RNR3, stronger effect = lower value 0.987 | locus YIL073C, strain SPO22, stronger effect = lower value 0.891 | locus YIL125W, strain kgd1, stronger effect = lower value 1 | locus YIR030C, strain dcg1, stronger effect = lower value 0.982 | locus YJL092W, strain hpr5, stronger effect = lower value 1.01 | locus YJL095W, strain BCK1 (second series), stronger effect = lower value 1.01 | locus YJL095W, strain BCK1, stronger effect = lower value 0.972 and 1.03 | locus YJL115W, strain asf1, stronger effect = lower value 1.01 | locus YJL129C, strain trk1, stronger effect = lower value 0.998 | locus YJL134W, strain LCB3, stronger effect = lower value 1 | locus YJL154C, strain vps35, stronger effect = lower value 1.01 | locus YJL164C, strain tpk1, stronger effect = lower value 1.01 | locus YJL166W, strain qcr8, stronger effect = lower value 1 | locus YJL168C, strain set2, stronger effect = lower value 1.01
